From the supplement of paper PMC12494721
Where a name gives a salt, the structure may show the parent alone. Unmarked numbers belong to inactive results.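 How the source made its calls: for the amine columns active = adjusted P below 0.05 in both replicates with a change the same way and a mean fold change under 0.8 or over 1.25; inactive = the rest.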

Tested on: Klebsiella aerogenes DSM 30053
Assay: fold change of Histamine concentration vs plate DMSO controls (fold change (ratio)); higher = more amine produced, active = hit call of the paper (significant change in both replicates, either direction)
Conditions: incubation time: 27 h, anaerobic, 37 °C
In short: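 Amines were quantified by LC–triple-quadrupole MS in dynamic MRM mode against external calibration curves, with drift correction within each batch. The samples were whole anaerobic mGAM cultures of four gut bacterial strains, grown for 27 h at 37 °C in 80 µL wells and extracted with cold acetonitrile/methanol with 0.1% formic acid, then centrifuged. Values are reported as fold change over DMSO controls on the same plate. The mean of 2 biological replicates is given.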

Compound	fold change of Histamine concentration
CC#C[C@]1(O)CC[C@H]2[C@@H]3CCC4=CC(=O)CCC4=C3[C@@H](c3ccc(N(C)C)cc3)C[C@@]21C [Mifepristone] (20 µM)	1.02
C[C@]12CC[C@@H]3c4ccc(O)cc4CC[C@H]3[C@@H]1CCC2=O [Estrone] (20 µM)	1.07
O=C(O)c1cccnc1Nc1cccc(C(F)(F)F)c1 [Niflumic acid] (20 µM)	1.05
OCCN1CCN(CCCN2c3ccccc3C=Cc3ccccc32)CC1 [Opipramol dihydrochloride] (20 µM)	1.03
COCC1=C(C(=O)OC(C)OC(=O)OC(C)C)N2C(=O)[C@@H](NC(=O)/C(=N\OC)c3csc(N)n3)[C@H]2SC1 (some centres undefined) [Cefpodoxime proxetil] (20 µM)	1.06
CN(CCOc1ccc(CC2SC(=O)NC2=O)cc1)c1ccccn1 (centres undefined) [Rosiglitazone hydrochloride] (20 µM)	0.998
CC(C(=O)O)c1ccc(-c2ccccc2)c(F)c1 (centres undefined) [Flurbiprofen] (20 µM)	1.07
CCCCc1oc2ccc(NS(C)(=O)=O)cc2c1C(=O)c1ccc(OCCCN(CCCC)CCCC)cc1 [Dronedarone hydrochloride] (20 µM)	0.99
O=C(COc1ccc(Cl)cc1)N1CCN(Cc2ccc3c(c2)OCO3)CC1 [Fipexide hydrochloride] (20 µM)	1
CCCCCCCCCCCCCCCC[N+](C)(C)CCN(Cc1ccc(OC)cc1)c1ncccn1 [Thonzonium bromide] (20 µM)	1.04
C#C[C@]1(O)CC[C@H]2[C@@H]3CCc4cc(OC)ccc4[C@H]3CC[C@@]21C [Mestranol] (20 µM)	0.93
OC(CCN1CCCCC1)(c1ccccc1)C1CCCCC1 (centres undefined) [Trihexyphenidyl-D,L hydrochloride] (20 µM)	0.954
O=C(Cn1cnnn1)N[C@@H]1C(=O)N2C(C(=O)O)=C(CSc3nncs3)CS[C@H]12 [Ceftezole] (20 µM)	0.895
CCOc1ccc(NC(N)=O)cc1 [(4-Ethoxyphenyl)urea] (50 µM)	0.964
NC(=O)c1ncn([C@@H]2O[C@H](CO)[C@@H](O)[C@H]2O)n1 [Ribavirin] (20 µM)	0.947
CC1(C)S[C@@H]2[C@H](NC(=O)C(C(=O)O)c3ccccc3)C(=O)N2[C@H]1C(=O)O (some centres undefined) [Carbenicillin disodium salt] (20 µM)	1.02
O=C(c1ccccc1)c1ccc2n1CCC2C(=O)O (centres undefined) [Ketorolac tromethamine] (20 µM)	1.04
CN(C(=O)CN(CCO)CC(=O)N(C)C(C)(C)Cc1ccccc1)C(C)(C)Cc1ccccc1 [Oxethazaine] (20 µM)	0.971
CCOC(=O)[C@H](CCc1ccccc1)N[C@@H](C)C(=O)N1Cc2ccccc2C[C@H]1C(=O)O [Quinapril hydrochloride] (20 µM)	1.06
CC[N+]1(CC)CCC(=C(c2ccccc2)c2ccccc2)C1C (centres undefined) [Prifinium Bromide] (20 µM)	0.982

Compound	fold change of Histamine concentration
O=P(O)(O)C(Cl)(Cl)P(=O)(O)O [Clodronate disodium] (20 µM)	1.02
CCOC(=O)[C@@](C)(N)Cc1ccc(O)c(O)c1 [Methyldopate hydrochloride] (20 µM)	0.963
O=C(NCCO[N+](=O)[O-])c1cccnc1 [Nicorandil] (20 µM)	1.06
CN1CCN(c2c(F)cc3c(=O)c(C(=O)O)cn(CCF)c3c2F)CC1 [Fleroxacin] (20 µM)	0.153 (active)
Cn1c(=O)c2c(ncn2CC(=O)O)n(C)c1=O [Acefylline] (20 µM)	0.964
CC(=O)[C@H]1CC[C@H]2[C@@H]3C[C@H](C)C4=CC(=O)CC[C@]4(C)[C@H]3[C@@H](O)C[C@]12C [Medrysone] (20 µM)	1.02
C=C1c2c(Cl)ccc(O)c2C(O)=C2C(=O)[C@]3(O)C(O)=C(C(N)=O)C(=O)[C@@H](N(C)C)[C@@H]3[C@@H](O)[C@H]12.O=C(O)c1cc(S(=O)(=O)O)ccc1O [Meclocycline sulfosalicylate] (20 µM)	0.0573 (active)
N[C@@H](CSCCCO)C(=O)O [Fudosteine] (20 µM)	0.977
CC1=C(C(=O)O)N2C(=O)[C@@H](NC(=O)[C@H](N)C3=CCC=CC3)[C@H]2SC1 [Cephradine monohydrate] (20 µM)	0.968
Nc1ncnc2c1ncn2[C@@H]1O[C@H](CO)[C@@H](O)[C@@H]1O [Vidarabine] (20 µM)	1.05
CC(C)(CO)[C@@H](O)C(=O)NCCC(=O)NCCSSCCNC(=O)CCNC(=O)[C@H](O)C(C)(C)CO [D-Pantethine] (20 µM)	0.976
CC(=O)SCC(Cc1ccccc1)C(=O)NCC(=O)OCc1ccccc1 (centres undefined) [Racecadotril] (20 µM)	0.978
O=C(CCCN1CCN(c2ccccn2)CC1)c1ccc(F)cc1 [Azaperone] (20 µM)	1.01
C[C@H](NCc1ccc(OCc2cccc(F)c2)cc1)C(N)=O [Safinamide] (20 µM)	1.02
CCCC(=O)N1CCCN(c2nc(N)c3cc(OC)c(OC)cc3n2)CC1 [Bunazosin hydrochloride] (20 µM)	1.04
Cc1ccc2c(c1)c1c3n2CCNC3CCC1 (centres undefined) [Pirlindole mesylate] (20 µM)	0.963
CC(C)(C)NC(=O)[C@@H]1CN(Cc2cccnc2)CCN1C[C@@H](O)C[C@@H](Cc1ccccc1)C(=O)N[C@H]1c2ccccc2C[C@H]1O [Indinavir sulfate] (20 µM)	0.966
COc1cc(Nc2c(C#N)cnc3cc(OCCCN4CCN(C)CC4)c(OC)cc23)c(Cl)cc1Cl [Bosutinib] (20 µM)	0.973
O=C1[C@H](CC[C@H](O)c2ccc(F)cc2)[C@@H](c2ccc(O)cc2)N1c1ccc(F)cc1 [Ezetimibe] (20 µM)	0.972
